Active and inactive are the calls of the source.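 How the source made its calls, unless noted: active means inhibition above 20% together with a positive visual image hit; inconclusive means visual image hit but inhibition not above 20%; inactive means no visual image hit.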
experiment: inhibitors of TNFa-induced NFkB p65 translocation, primary screen, imaging, HUVEC, MLSMR starter and 10KST1 sets (AID 438); settings: HUVEC TNFa-induced p65 nuclear translocation; cell count: measured here: nuclei count (cytotoxicity indicator), at 2.08 µM; inhibition: at 2 µM, stronger effect = higher value, 0% TNFa-plus-vehicle, 100% no-TNFa wells;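 further: compound added about 3h40 before a 20 min TNFalpha stimulation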;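 on inhibition: signal is the nuclear over cytoplasmic p65 intensity ratio per well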

Structure (SMILES)	inhibition	cell count
Cc1cccc2sc(NC(=O)CN(C)S(=O)(=O)c3cccs3)nc12	-25.8% (inactive)	601
CCOc1cc(NC(=O)c2ccco2)c(OCC)cc1NC(=O)Cc1cccc(OC)c1	-14.5% (inactive)	592
CC(=O)Nc1c2c(nn1-c1ccc(C)cc1C)CSC2	0.9% (inactive)	570
CC(CC(=O)NC1CCSC1=O)c1ccccc1 (stereo not given)	-4.2% (inactive)	396
Cc1c(C(=O)O)c(-c2ccccc2)nn1-c1ccccc1	12.1% (inactive)	119
Cc1nnc(SCCn2c(Br)nc3c2c(=O)n(C)c(=O)n3C)s1	3.8% (inactive)	410
COc1ccccc1NC(=O)Cc1noc(CSc2cc(C)c3ccccc3n2)n1	-12.8% (inactive)	572
COc1cccc2sc(NC(=O)c3ccc(S(=O)(=O)N4CCOCC4)cc3)nc12	0.5% (inactive)	357
C=CCN(C(=O)CNC(=O)c1ccco1)C(C(=O)NC1CCCCC1)c1ccccc1F (stereo not given)	-1.6% (inactive)	398
O=C(Nc1ccc(OC(=O)c2ccco2)cc1)c1ccco1	-2.2% (inactive)	239
CCOc1ccc2ccccc2c1C(=O)N1CCN(c2ccccc2)CC1	-3% (inactive)	287
Cc1ccc(C)c2[nH]c(=O)c(CCNC(=O)CC(C)(C)C)cc12	-5.3% (inactive)	650
CC(=O)c1ccc(OCC(O)CN2CC(C)OC(C)C2)cc1 (stereo not given)	8.6% (inactive)	310
O=c1[nH]c(SCc2ccccc2Cl)nc2c1CCCC2	-14.3% (inactive)	447
CCCC(NC(=O)c1ccccc1)c1nc2ccccc2n1Cc1ccc(C(=O)OC)o1 (stereo not given)	5.5% (inactive)	722
O=C(NC1CCCC1)C(c1ccco1)N(Cc1ccccc1)C(=O)c1csnn1 (stereo not given)	5.4% (inactive)	426
O=C(Oc1cccc2cccnc12)c1cccc(-n2cnnn2)c1	2.7% (inactive)	461
Cc1cc(C(N)=O)c2cc(Br)ccc2n1	5.5% (inactive)	367
Cc1nc2ccc(S(=O)(=O)NC(C(=O)NCc3cccs3)C(C)C)cc2s1 (stereo not given)	-8.3% (inactive)	332
CCN(CC)c1ccc(NC(=O)CN2C(=O)CC(C)(C)S(=O)(=O)c3ccccc32)c(C)c1	5.8% (inactive)	879

Structure (SMILES)	inhibition	cell count
O=c1[nH]cnc2c1nc(SCc1ccccc1)n2C1OC(CO)C(O)C1O (stereo not given)	14.3% (inactive)	459
Cc1ncc(CSc2nc3ccccc3[nH]2)c(N)n1	11.9% (inactive)	920
CN(C(=O)c1ccccc1Cl)c1ccccc1	-2.4% (inactive)	611
CCCSc1nc(N)c(C#N)c(-c2ccc(C)cc2)c1C#N	10.1% (inactive)	683
CC1(C)CC(=O)C2=C(C1)NC(=O)CC2C(=O)NCc1ccc(F)cc1 (stereo not given)	-11.5% (inactive)	533
CCN(CC)CCCN1C(=O)C(=O)/C(=C(/O)c2ccc3c(c2)OCO3)C1c1ccccn1 (stereo not given)	1.8% (inactive)	621
CCOC(=O)C1CCN(c2cc(C)nc3cc(-c4cccc(F)c4)nn23)CC1	-4.7% (inactive)	675
COCCNC(=O)C(c1ccc(C)o1)N(Cc1ccc(OC)cc1)C(=O)Cn1nnc2ccccc21 (stereo not given)	7% (inactive)	249
CCN1CCN(c2ncnc3c2cnn3-c2ccc(C)cc2C)CC1	1.3% (inactive)	561
Cc1cccc(C2c3c(n(C)c(=O)n(C)c3=O)N=C3c4ccccc4C(=O)C32)c1 (stereo not given)	-5.6% (inactive)	323
CCOC(=O)c1cc2c(=O)n3ccccc3nc2n(CCCOC)c1=NC(C)=O	11.2% (inactive)	657
CCOc1ccccc1CNC(=O)CCN1C(=O)COc2ccccc21	-1.8% (inactive)	630
COc1cc2c(cc1OC)CN(C(=O)CSc1nc3[nH]ncc3c(=O)n1-c1ccccc1)CC2	-8.2% (inactive)	509
O=C(O)C1CC=CCC1C(=O)NCc1ccccc1 (stereo not given)	6% (inactive)	625
CCCNc1nc2c(c(=O)n(C)c(=O)n2C)n1Cc1cccc(C)c1	-3.6% (inactive)	697
Cc1ccc2c(c1)NC(=O)C(CC(=O)NC1CCCCC1C)O2 (stereo not given)	2% (inactive)	611
Cc1cccc(N2CCN(C(=O)CCn3c(=S)[nH]c4cc5c(cc4c3=O)OCO5)CC2C)c1 (stereo not given)	3% (inactive)	488
CC1CN(Cc2nc3c(c(=O)[nH]c(=O)n3C)n2CC(N)=O)CC(C)O1 (stereo not given)	-7.4% (inactive)	780
Cc1[nH]nc(N=CC2=C(O)CC(C)(C)CC2=O)c1-c1ccccc1	-8.6% (inactive)	551
Cc1ccc(N2C(=O)c3ccccc3C2O)nc1 (stereo not given)	0.8% (inactive)	627

experiment: reduction of polyQ htt aggregates in cells – imaging, exon1htt(103Q)mCFP cells, high-content imaging, primary screen (AID 483;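 active means visual image review flags a hit and inhibition of aggregation exceeds 20%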;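 further: compound exposure lasted 3 days before fixation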;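 on nuclei count: percent of the per-plate median nuclei count of sample wells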); settings: exon1htt(103Q)mCFP cell line, aggregate imaging, at 2 µM; inhibition of aggregation: stronger effect = higher value; nuclei count: measured here: cell count, toxicity

Structure (SMILES)	nuclei count [%]	inhibition of aggregation
Cc1cccc2sc(NC(=O)CN(C)S(=O)(=O)c3cccs3)nc12	114	-7% (inactive)
CCOc1cc(NC(=O)c2ccco2)c(OCC)cc1NC(=O)Cc1cccc(OC)c1	107	-4.3% (inactive)
CC(=O)Nc1c2c(nn1-c1ccc(C)cc1C)CSC2	95.7	9.6% (inactive)
CC(CC(=O)NC1CCSC1=O)c1ccccc1 (stereo not given)	102	8.2% (inactive)
Cc1c(C(=O)O)c(-c2ccccc2)nn1-c1ccccc1	85.6	3.2% (inactive)
Cc1nnc(SCCn2c(Br)nc3c2c(=O)n(C)c(=O)n3C)s1	101	2% (inactive)
COc1ccccc1NC(=O)Cc1noc(CSc2cc(C)c3ccccc3n2)n1	81.6	25.7% (inactive)
COc1cccc2sc(NC(=O)c3ccc(S(=O)(=O)N4CCOCC4)cc3)nc12	74.7	8.5% (inactive)
C=CCN(C(=O)CNC(=O)c1ccco1)C(C(=O)NC1CCCCC1)c1ccccc1F (stereo not given)	106	18.6% (inactive)
O=C(Nc1ccc(OC(=O)c2ccco2)cc1)c1ccco1	92	-7.4% (inactive)
CCOc1ccc2ccccc2c1C(=O)N1CCN(c2ccccc2)CC1	15.6	41.9% (inactive)
Cc1ccc(C)c2[nH]c(=O)c(CCNC(=O)CC(C)(C)C)cc12	63.8	33.1% (inactive)
CC(=O)c1ccc(OCC(O)CN2CC(C)OC(C)C2)cc1 (stereo not given)	92.4	15% (inactive)
O=c1[nH]c(SCc2ccccc2Cl)nc2c1CCCC2	77.2	36.1% (inactive)
CCCC(NC(=O)c1ccccc1)c1nc2ccccc2n1Cc1ccc(C(=O)OC)o1 (stereo not given)	105	7.1% (inactive)
O=C(NC1CCCC1)C(c1ccco1)N(Cc1ccccc1)C(=O)c1csnn1 (stereo not given)	97.6	-6.3% (inactive)
O=C(Oc1cccc2cccnc12)c1cccc(-n2cnnn2)c1	105	-8.5% (inactive)
Cc1cc(C(N)=O)c2cc(Br)ccc2n1	94.5	0.7% (inactive)
Cc1nc2ccc(S(=O)(=O)NC(C(=O)NCc3cccs3)C(C)C)cc2s1 (stereo not given)	88.7	24.4% (inactive)
CCN(CC)c1ccc(NC(=O)CN2C(=O)CC(C)(C)S(=O)(=O)c3ccccc32)c(C)c1	60.8	30.2% (inactive)

Structure (SMILES)	nuclei count [%]	inhibition of aggregation
O=c1[nH]cnc2c1nc(SCc1ccccc1)n2C1OC(CO)C(O)C1O (stereo not given)	71.9	10.4% (inactive)
Cc1ncc(CSc2nc3ccccc3[nH]2)c(N)n1	115	-17.1% (inactive)
CN(C(=O)c1ccccc1Cl)c1ccccc1	107	3% (inactive)
CCCSc1nc(N)c(C#N)c(-c2ccc(C)cc2)c1C#N	104	-10.3% (inactive)
CC1(C)CC(=O)C2=C(C1)NC(=O)CC2C(=O)NCc1ccc(F)cc1 (stereo not given)	86.7	-1.8% (inactive)
CCN(CC)CCCN1C(=O)C(=O)/C(=C(/O)c2ccc3c(c2)OCO3)C1c1ccccn1 (stereo not given)	85.9	21.9% (inactive)
CCOC(=O)C1CCN(c2cc(C)nc3cc(-c4cccc(F)c4)nn23)CC1	97.8	12% (inactive)
COCCNC(=O)C(c1ccc(C)o1)N(Cc1ccc(OC)cc1)C(=O)Cn1nnc2ccccc21 (stereo not given)	93.1	-3.6% (inactive)
CCN1CCN(c2ncnc3c2cnn3-c2ccc(C)cc2C)CC1	94.2	-28.5% (inactive)
Cc1cccc(C2c3c(n(C)c(=O)n(C)c3=O)N=C3c4ccccc4C(=O)C32)c1 (stereo not given)	102	6.9% (inactive)
CCOC(=O)c1cc2c(=O)n3ccccc3nc2n(CCCOC)c1=NC(C)=O	94.4	21.5% (inactive)
CCOc1ccccc1CNC(=O)CCN1C(=O)COc2ccccc21	47.7	-12.2% (inactive)
COc1cc2c(cc1OC)CN(C(=O)CSc1nc3[nH]ncc3c(=O)n1-c1ccccc1)CC2	86.9	-8.9% (inactive)
O=C(O)C1CC=CCC1C(=O)NCc1ccccc1 (stereo not given)	107	-11% (inactive)
CCCNc1nc2c(c(=O)n(C)c(=O)n2C)n1Cc1cccc(C)c1	97.4	10.2% (inactive)
Cc1ccc2c(c1)NC(=O)C(CC(=O)NC1CCCCC1C)O2 (stereo not given)	86.3	22% (inactive)
Cc1cccc(N2CCN(C(=O)CCn3c(=S)[nH]c4cc5c(cc4c3=O)OCO5)CC2C)c1 (stereo not given)	112	-4.6% (inactive)
CC1CN(Cc2nc3c(c(=O)[nH]c(=O)n3C)n2CC(N)=O)CC(C)O1 (stereo not given)	112	-1.9% (inactive)
Cc1[nH]nc(N=CC2=C(O)CC(C)(C)CC2=O)c1-c1ccccc1	85.2	-3.5% (inactive)
Cc1ccc(N2C(=O)c3ccccc3C2O)nc1 (stereo not given)	117	-27.7% (inactive)

From PubChem BioAssay
